JMJD2A Tudor inh – blocks the human JMJD2A Tudor domain; Potency, µM (highest dose often 114 µM), inactives show at the top dose activity change, negative = inhibition, hits mostly inhibitors; hit rate 4.4% among 390,000; AlphaScreen JMJD2A-Tudor / H3K4me3 peptide binding; O75164; also: % is scaled to controls: 0 for no effect and ±100 for the full control effect; nearly all actives have a fitted effect of over 50% in size
Target sequence (O75164 whole entry, looked up, the tested form may be a part): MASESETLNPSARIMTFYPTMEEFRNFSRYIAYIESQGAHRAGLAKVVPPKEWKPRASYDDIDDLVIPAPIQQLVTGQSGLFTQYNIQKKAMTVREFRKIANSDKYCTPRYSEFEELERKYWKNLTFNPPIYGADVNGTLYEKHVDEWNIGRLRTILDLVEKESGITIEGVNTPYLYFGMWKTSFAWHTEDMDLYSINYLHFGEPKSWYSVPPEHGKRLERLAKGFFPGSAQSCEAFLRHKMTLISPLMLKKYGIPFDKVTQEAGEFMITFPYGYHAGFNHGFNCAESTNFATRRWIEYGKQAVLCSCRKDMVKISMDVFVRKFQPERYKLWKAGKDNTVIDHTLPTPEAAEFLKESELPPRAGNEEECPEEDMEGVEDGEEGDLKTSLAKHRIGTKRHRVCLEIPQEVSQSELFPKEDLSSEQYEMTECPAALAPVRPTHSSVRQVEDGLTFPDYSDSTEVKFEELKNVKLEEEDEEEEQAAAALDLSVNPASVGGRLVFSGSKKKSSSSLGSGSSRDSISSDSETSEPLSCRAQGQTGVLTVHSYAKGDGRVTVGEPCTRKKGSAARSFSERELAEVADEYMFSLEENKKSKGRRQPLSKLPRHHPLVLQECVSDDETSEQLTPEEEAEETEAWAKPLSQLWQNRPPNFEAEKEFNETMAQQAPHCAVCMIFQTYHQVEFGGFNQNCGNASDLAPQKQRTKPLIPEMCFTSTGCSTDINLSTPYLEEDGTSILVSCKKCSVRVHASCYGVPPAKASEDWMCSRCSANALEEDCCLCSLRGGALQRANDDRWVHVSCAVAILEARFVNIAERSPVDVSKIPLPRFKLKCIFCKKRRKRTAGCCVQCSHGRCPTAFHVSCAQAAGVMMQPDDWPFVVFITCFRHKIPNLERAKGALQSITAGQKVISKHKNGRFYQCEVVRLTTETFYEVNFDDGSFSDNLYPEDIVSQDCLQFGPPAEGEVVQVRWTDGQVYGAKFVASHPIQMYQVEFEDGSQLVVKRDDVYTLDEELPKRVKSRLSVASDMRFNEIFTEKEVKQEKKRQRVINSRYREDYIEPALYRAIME
VDR inh – vitamin D3 receptor (human) inhibition; Potency, µM, without a hit: max response, negative = inhibition, most hits filed as inhibitors; P11473; VDR-SRC2-3 peptide fluorescence polarization, 2 h; hit rate 0.93% among 400,000; also: % is scaled to controls: 0 for no effect and ±100 for the full control effect
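Two reagent solutions held at 4 deg C in the dark were dispensed, compounds pinned at 23 nl, and the mixture incubated 2 h at room temperature. Read-out: fluorescence polarization of VDR–SRC2-3 peptide binding.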
PLK1 PBD block – inhibitors of human PLK1 polo-box domain binding | P53350 | hit rate 2.8% among 360,000 | Plk1 PBD binding of FITC phosphopeptide, fluorescence polarization | Potency, µM, for the others: max response, negative = inhibition, hits mostly inhibitors; also: series mostly up to about 57 µM; % is scaled to controls: 0 for no effect and ±100 for the full control effect; nearly all actives have a fitted effect of over 65% in size
HP1b binding inh – HP1-beta chromodomain-methylated histone interaction inhibition. P83916. AlphaScreen HP1-beta / biotin-H3K9me3 peptide binding. Potency, µM (titrated, usually from 114 µM), inactives show top-dose activity change, negative = inhibition, actives largely listed as inhibitors. hit rate 0.56% among 390,000. AID 540317; also: nearly all actives have a fitted effect of over 70% in size
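Compound inhibition of the preformed complex between 50 nM HP1-beta and 50 nM biotinylated H3K9me3 peptide was read by AlphaScreen. Buffer was PBS pH 7.4 with 0.01% Tween-20. Incubations ran 30 min at room temperature, with 10 ug/mL donor/acceptor beads.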
BAZ2B inh – BAZ2B (human) inhibition | Q9UIF8 | AlphaScreen BAZ2B-H3K14Ac peptide displacement | Potency, µM (doses to about 114 µM), for the others: at the highest dose activity change, negative = inhibition, most hits filed as inhibitors | hit rate 4.4% among 360,000; also: % is scaled to controls: 0 for no effect and ±100 for the full control effect; nearly all actives have a fitted effect of over 60% in size
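Complex of BAZ2B and biotin-H3K14Ac (50 nM apiece) forms over 30 min at RT, then faces library compounds up to 110 uM for another 30 min; AlphaScreen beads added, 20 min dark incubation, luminescence read.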
G9a inh – inhibitors of human histone lysine methyltransferase G9a; Potency, µM (highest dose often 102 µM), for inactives: at the highest dose activity, negative = inhibition, usual class: inhibitors; AID 504332; G9a H3K9 monomethylation, AlphaScreen, 2 h; hit rate 8.8% among 350,000; Q96KQ7; also: % is scaled to controls: 0 for no effect and ±100 for the full control effect; nearly all actives have a fitted effect of over 75% in size
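Using a bead-based AlphaScreen, monomethylated H3K9 product from 2 h room-temperature reactions (G9a 20 nM, peptide 500 nM, SAM 20 uM) was detected with 0.5 ug/mL rabbit anti-H3K9me1 antibody.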
Starred values were filed as active, the others as inactive; [ ] = another dose, or the depositor's remark. Compounds with a hit are over-represented: about 11% of the library has one in this group of screens. Calls follow the shape of the dose curve; as a rule, active = well fitted curve in the direction sought with a large enough effect; inconclusive = small, poorly fitted or top-dose-only effect, or another doubt; inactive = no such curve, though single readings can be large; an effect the other way counts as inactive or inconclusive. Potency is read from the fitted curve at half-maximal effect.

O=[N+]([O-])CC(c1ccc(F)cc1)c1c[nH]c2ccccc12 (stereo unspecified) was read as JMJD2A Tudor inh -19%, VDR inh 13%, PLK1 PBD block 6%, HP1b binding inh 16%, BAZ2B inh -4% and G9a inh 2%.
Screening NCCCC[C@@H]1NC(=O)[C@H](CCC(=O)O)NC(=O)c2cc([N+](=O)[O-])cc(I)c2OCC[C@@H](C(N)=O)NC1=O returned JMJD2A Tudor inh inconclusive, VDR inh 0%, PLK1 PBD block -14%, HP1b binding inh -7%, BAZ2B inh inconclusive and G9a inh 32µM*.
For Cc1ccn2c(c1)nc(=S)n2C(=O)c1ccco1 the results were BAZ2B inh -2% and G9a inh 10µM*.
Screening C[C@H]1Cn2cnc(C(=O)Nc3ccccc3)c2C(=O)N1 returned PLK1 PBD block 1%.
COC(=O)c1ccc(CN2C(=O)c3ccccc3C2=O)o1 was read as JMJD2A Tudor inh -1%, VDR inh -9%, PLK1 PBD block 1%, HP1b binding inh 19%, BAZ2B inh 11% and G9a inh 19%[59 µM].
Screening COC(=O)Nc1sc(C(=O)N(C)C)c(C)c1C(=O)OC returned JMJD2A Tudor inh -9%, VDR inh -12%, PLK1 PBD block -15%, HP1b binding inh 17%, BAZ2B inh -6% and G9a inh 26%[0.0925 µM].
CCN(CC)CCNC(=O)c1ccc2c(c1)NC(=O)C(CS(=O)(=O)Cc1cccc(Br)c1)N2 (stereo unspecified) was read as JMJD2A Tudor inh -32%, VDR inh -1%, HP1b binding inh -6%, BAZ2B inh -37% and G9a inh inconclusive.
For C/C(=N\Nc1cccc(C(=O)O)c1)c1ccc(Cl)s1 the results were JMJD2A Tudor inh inconclusive, VDR inh -29%, PLK1 PBD block inconclusive, HP1b binding inh -3%, BAZ2B inh inconclusive and G9a inh 22µM*.
`Cc1noc(C)c1S(=O)(=O)NC(=O)C1(C)CCN1C(=O)c1ccc(C2CCCCC2)cc1` (stereo unspecified) gave PLK1 PBD block -6%.
CCc1ccc(C(=O)NNC(=O)c2c(CC)noc2C)cc1 was read as JMJD2A Tudor inh -9%, VDR inh 7%, PLK1 PBD block 2%, HP1b binding inh 18%, BAZ2B inh 14% and G9a inh 28%[0.501 µM].
`CCNc1ccc(C(=O)OCC(=O)NC(=O)NCC(C)C)cc1[N+](=O)[O-]` gave JMJD2A Tudor inh 9%, VDR inh -1%, PLK1 PBD block 3%, HP1b binding inh 20%, BAZ2B inh -15% and G9a inh 3%.
For CC1=C(c2ccc(Cl)cc2)S(=O)(=O)N=C1N1CCN(c2cccc(C(F)(F)F)c2)CC1 the results were JMJD2A Tudor inh -16%, VDR inh 15%, HP1b binding inh 24%, BAZ2B inh -13% and G9a inh -35%[59 µM].
COc1ccc(-c2ccc(C)cc2)cc1C1C2C=CCC(C)C2C(=O)N1Cc1ccccc1 (stereo unspecified) was read as JMJD2A Tudor inh -17%, VDR inh -7% and HP1b binding inh 26%.
`C#CCOCCOCCOCCNc1nc(N2CCN(C(=O)[C@H](CCC(=O)O)n3cc([C@@H](N)CO)nn3)CC2)nc(N2CCN(C(=O)[C@H](CCC(=O)O)n3cc([C@@H](N)CCSC)nn3)CC2)n1` gave JMJD2A Tudor inh 79µM*, VDR inh 9%, PLK1 PBD block -13% and HP1b binding inh 7%.
O=C1CCCC(O)=C1N=Nc1c(Cl)cc(C(F)(F)F)cc1Cl was read as JMJD2A Tudor inh inconclusive, VDR inh 7%, PLK1 PBD block -6%, HP1b binding inh -7% and BAZ2B inh 71µM*.
`CC1CCN(CCCNC(=O)c2ccc(Cn3c(=S)[nH]c4ccc(Br)cc4c3=O)cc2)CC1` gave BAZ2B inh inconclusive and G9a inh 18µM*.
`Cc1ccc([N+](=O)[O-])c(C)[n+]1C` gave JMJD2A Tudor inh 14µM*, VDR inh 4%, PLK1 PBD block -4%, HP1b binding inh inconclusive, BAZ2B inh inconclusive and G9a inh 3.5µM*.
For CCOc1ccc(CN2CCNC(=O)C2CC(=O)NC2CCCCCC2)cc1 (stereo unspecified) the results were JMJD2A Tudor inh -21%, VDR inh -1%, PLK1 PBD block -6%, HP1b binding inh 27%, BAZ2B inh -26% and G9a inh 40µM*.
Screening COC(=O)c1ccc(C(=O)Nc2ccc(N)cc2N)cc1 returned JMJD2A Tudor inh -26%, VDR inh 18%, PLK1 PBD block -2%, HP1b binding inh -1%, BAZ2B inh inconclusive and G9a inh 45µM*.
O=[N+]([O-])c1ccc(-c2nnc3n2CCCCC3)cc1 was read as JMJD2A Tudor inh -13%, VDR inh 16%, PLK1 PBD block -3%, HP1b binding inh -2%, BAZ2B inh -2% and G9a inh 60%.
Clc1cccc(Cl)c1OCCCCN1CCCCC1 was read as JMJD2A Tudor inh 20µM*, VDR inh 16%, PLK1 PBD block 5%, HP1b binding inh inconclusive, BAZ2B inh 79µM* and G9a inh 22µM*.
For CC1=NOC(=O)/C1=C/c1ccc(O)c(Cl)c1 the results were JMJD2A Tudor inh -17%, VDR inh -19%, PLK1 PBD block inconclusive, HP1b binding inh 10%, BAZ2B inh 50µM* and G9a inh 50µM*.
For O=C(NCCc1ccc2c(c1)OCCO2)c1ccccc1F the results were JMJD2A Tudor inh -1%, VDR inh -14%, PLK1 PBD block -14%, HP1b binding inh 20%, BAZ2B inh -3% and G9a inh 2%[59 µM].
`CCN(CCn1cccn1)Cc1cn[nH]c1-c1cccc2ccccc12` gave JMJD2A Tudor inh -25%, VDR inh -6%, PLK1 PBD block -10%, HP1b binding inh 35%, BAZ2B inh -8% and G9a inh 9%[12.7 µM].
`Cc1occc1C(=O)NCCCCc1ccccc1` gave JMJD2A Tudor inh -6%, VDR inh -15%, PLK1 PBD block -29%, HP1b binding inh 37%, BAZ2B inh -31% and G9a inh -20%[12.7 µM].
For CCCCCc1ccnc(CC(=O)c2ccc(OC)cc2)c1 the results were JMJD2A Tudor inh inconclusive, VDR inh 14%, PLK1 PBD block 2% and HP1b binding inh -8%.
`COc1cc(OC)cc(C(=O)Nc2ccc(Nc3ccccc3)cc2)c1` gave JMJD2A Tudor inh inconclusive, VDR inh -12%, PLK1 PBD block -3%, HP1b binding inh -26%, BAZ2B inh 25µM* and G9a inh 35µM*.
`CCOc1ccc(Nc2ncnc3c2c(-c2ccccc2)cn3-c2cccc(C)c2)cc1` gave JMJD2A Tudor inh -29%, VDR inh 15%, HP1b binding inh 14%, BAZ2B inh inconclusive and G9a inh -16%[59 µM].
